One test concerns the target Cyclin-dependent kinase 2 (Homo sapiens) (UniProt P24941). Conditions: at 1 µM.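 Further: mean inhibition measured against the CDK2/cyclin E complex.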
Broadly, the inhibition is the change of the read-out against control, counted positive when it falls. In the case of `CCn1c(-c2nonc2N)nc2c(C#CC(C)(C)O)ncc(OCC3CCNCC3)c21`, the inhibition was 9.55%.

Take `CCn1c(-c2nonc2N)nc2c(C#CC(C)(C)O)nc(O[C@@H](CN)c3ccccc3)cc21`: the inhibition turned out to be 4.27%.

Turning to `NS(=O)(=O)c1ccc(-c2ccc3c(NC(=O)C4CC4)n[nH]c3c2)cc1`, the inhibition was 5.85%.

On to `CCn1c(-c2nonc2N)nc2c(C#CCN)ncc(OCCCN)c21`, for which the inhibition was determined as 2.69%.

With `CCn1c(-c2nonc2N)nc2c(C#CC(C)(C)O)ncc(OC[C@@H]3CCCN3)c21`, the inhibition is -0.07%.

On to `COc1cc(C=NNc2ncnc3c2cnn3Cc2ccccc2)ccc1O`, for which the inhibition stood at 6.08%.

For the molecule `Cc1cc(-c2ccco2)cc(C)c1/C=C/c1cncc(-c2nn[nH]n2)c1`, the inhibition amounted to 2.54%.

Turning to `Fc1ccc(-c2ncn(C3CCNCC3)c2-c2ccnc(Oc3ccccc3)n2)cc1`, the inhibition is -0.94%.

For the molecule `NS(=O)(=O)c1ccc(N/C=C2\C(=O)Nc3ccc4ncsc4c32)cc1`, the inhibition is 75%.

Take `COc1cccc(COc2cc(-n3cnc4ccccc43)sc2C(N)=O)c1`: the inhibition was -0.85%.

Consider `NC(=O)c1sc(-n2cnc3cc(C(F)(F)F)ccc32)cc1OCc1ccccc1Br`, for which the inhibition was found to be 3.19%.

For the molecule `COc1cc2c(cc1Nc1nc(Nc3ccsc3C(N)=O)c3cc[nH]c3n1)N(C(=O)CN(C)C)CCC2`, the inhibition was -1.41%.

In the case of `COc1cccc(-n2ncc3c(N/N=C/c4ccncc4)ncnc32)c1`, the inhibition stood at 65.2%.

For `Nc1nonc1-c1nc2cnccc2n1C1CCCCC1`, the inhibition was 41.5%.

In another test the target is CDK3/Cyclin E (Homo sapiens) (UniProt P24864+Q00526). Conditions: at 0.1 µM.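 Further: reported percentages are mean inhibition values.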
Sequence of CDK3/Cyclin E (Homo sapiens) (P24864 whole entry, looked up): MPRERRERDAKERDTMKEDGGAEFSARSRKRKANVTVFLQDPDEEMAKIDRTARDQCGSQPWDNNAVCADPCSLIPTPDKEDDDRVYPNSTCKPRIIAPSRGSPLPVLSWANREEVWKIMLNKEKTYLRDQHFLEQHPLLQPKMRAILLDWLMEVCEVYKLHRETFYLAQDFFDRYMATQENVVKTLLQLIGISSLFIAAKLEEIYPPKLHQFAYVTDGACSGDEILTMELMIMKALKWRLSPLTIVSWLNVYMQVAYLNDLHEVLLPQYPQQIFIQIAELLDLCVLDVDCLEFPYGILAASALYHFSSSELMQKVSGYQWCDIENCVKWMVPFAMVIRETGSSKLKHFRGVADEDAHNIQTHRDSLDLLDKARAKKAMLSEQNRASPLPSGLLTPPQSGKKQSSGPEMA
Sequence of CDK3/Cyclin E (Homo sapiens) (Q00526 whole entry, looked up): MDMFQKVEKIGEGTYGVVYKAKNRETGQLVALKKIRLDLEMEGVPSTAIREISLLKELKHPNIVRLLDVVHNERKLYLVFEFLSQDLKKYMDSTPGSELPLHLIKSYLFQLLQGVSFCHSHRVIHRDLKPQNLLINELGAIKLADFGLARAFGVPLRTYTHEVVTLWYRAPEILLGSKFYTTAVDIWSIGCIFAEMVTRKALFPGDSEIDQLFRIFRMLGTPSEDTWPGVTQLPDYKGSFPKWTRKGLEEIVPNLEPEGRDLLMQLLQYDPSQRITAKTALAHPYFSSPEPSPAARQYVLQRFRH
Consider `CCn1c(-c2nonc2N)nc2c(C#CC(C)(C)O)ncc(OCC3CCNCC3)c21`, for which the inhibition worked out at 7.2%.

Regarding `CCn1c(-c2nonc2N)nc2c(C#CC(C)(C)O)nc(O[C@@H](CN)c3ccccc3)cc21`, the inhibition worked out at 3.62%.

With `NS(=O)(=O)c1ccc(-c2ccc3c(NC(=O)C4CC4)n[nH]c3c2)cc1`, the inhibition stood at 2.19%.

Consider `CCn1c(-c2nonc2N)nc2c(C#CCN)ncc(OCCCN)c21`, for which the inhibition was 2.51%.

Regarding `CCn1c(-c2nonc2N)nc2c(C#CC(C)(C)O)ncc(OC[C@@H]3CCCN3)c21`, the inhibition was -0.42%.

On to `COc1cc(C=NNc2ncnc3c2cnn3Cc2ccccc2)ccc1O`, for which the inhibition amounted to 0.9%.

For the molecule `Cc1cc(-c2ccco2)cc(C)c1/C=C/c1cncc(-c2nn[nH]n2)c1`, the inhibition is -0.91%.

For the molecule `Fc1ccc(-c2ncn(C3CCNCC3)c2-c2ccnc(Oc3ccccc3)n2)cc1`, the inhibition is -3.17%.

For the molecule `NS(=O)(=O)c1ccc(N/C=C2\C(=O)Nc3ccc4ncsc4c32)cc1`, the inhibition is 75.5%.

`COc1cccc(COc2cc(-n3cnc4ccccc43)sc2C(N)=O)c1`: the inhibition was -1.38%.

`NC(=O)c1sc(-n2cnc3cc(C(F)(F)F)ccc32)cc1OCc1ccccc1Br`: the inhibition is -1.34%.

For `COc1cc2c(cc1Nc1nc(Nc3ccsc3C(N)=O)c3cc[nH]c3n1)N(C(=O)CN(C)C)CCC2`, the inhibition is 0.3%.

Turning to `COc1cccc(-n2ncc3c(N/N=C/c4ccncc4)ncnc32)c1`, the inhibition was found to be 12.2%.

On to `Nc1nonc1-c1nc2cnccc2n1C1CCCCC1`, for which the inhibition came to 4.5%.

The values are drawn from ChEMBL document CHEMBL1961873, “Compounds: GSK PKIS; Assays: Nanosyn kinase panel” (2012).
